Bioassay records: PubChem, The Scripps Research Institute Molecular Screening Center
An excerpt weighted towards active compounds, which were near 4.1% of everything screened.
ssDAF12 agonist: S. stercoralis DAF-12 nuclear receptor activators, primary screen, cell-based, luminescence, HEK293, GRIP1 co-expression, lit1-tk-luc. Nuclear hormone receptor DAF-12 (Strongyloides stercoralis). HEK293 ssDAF-12/GRIP1 lit1-tk-luc reporter; % of 3 µM dafachronic acid response. activation, % at 6.8 µM. 370,000 compounds, 1% hits;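 active = activation above the mean over all tested compounds plus 3 SD, cut at about 0.9% in these data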;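 note: 0% = DMSO-only wells and 100% = 3 µM delta7-dafachronic acid wells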
DAX1 inh-1: DAX1 (NR0B1) inhibitors on StAR promoter, primary screen, cell-based, luminescence, SF-1 (NR5A1), full-length DAX-1 | HEK293T StAR-luciferase reporter, SF-1/DAX-1 repression relief | inhibition, % at 6.8 µM | 370,000 compounds, 1.1% hits;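 active = inhibition above the mean over all tested compounds plus 3 SD, cut at about 3.6% in these data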;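 note: 0% = DAX-1 cells with DMSO and 100% = cells lacking DAX-1 with DMSO; higher inhibition means more luminescence from relief of DAX-1 repression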
DAX1 inh-2: DAX1 (NR0B1) inhibitors, primary screen, cell-based, HEK293, Gal4-DAX1, luciferase luminescence | Nuclear receptor subfamily 0 group B member 1 (Homo sapiens), P51843 | HEK293 Gal4-DAX1 luciferase reporter | inhibition, % at 6.75 µM | 340,000 compounds, 0.99% hits | AID 504766, 2011;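 active = inhibition above the mean over all tested compounds plus 3 SD, cut at about 4.2% in these data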;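 note: 0% = DAX1-transfected cells with DMSO and 100% = empty-vector control cells with DMSO; inhibition shows as a rise in luminescence from relieved DAX1 repression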
hcDAF-12 act: H. contortus DAF-12 nuclear receptor activators, primary screen, cell-based, luminescence, HEK293, lit1-tk-luc reporter | HEK293 hcDAF-12 lit1-tk-luc reporter; 0% DMSO, 100% Δ7-dafachronic acid | AID 652067, 2013 | activation, % at 6.8 µM | 370,000 compounds, 1.4% hits;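 active = activation above the mean of all tested compounds plus 3 SD, cut at about 5.5% in these data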;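 note: 100% = response to 3 µM Δ7-dafachronic acid high control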
hgDAF12 agonist: H. glycines DAF-12 receptor agonists, primary screen, cell-based, luminescence, HEK293, GAL4 fusion, UAS-luciferase; Nuclear hormone receptor DAF-12 (Heterodera glycines), GAL4 fusion; HEK293 GAL4-hgDAF12 UAS-luciferase reporter, agonist luminescence; normalized to butyrate control; activation, % at 6.8 µM; 370,000 compounds, 1.8% hits;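 active = activation above a cutoff set at the mean of all screened compounds plus 3 SD, cut at about 10% in these data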;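 note: 0% = DMSO wells and 100% = sodium butyrate wells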
LXRb hcDAF ctr: LXR agonists, Gal4 luciferase reporter, confirmation, counter-screen for hcDAF-12 agonist project, cell-based, luminescence, HEK293, H. contortus campaign; HEK293 Gal4-LXR tk-luc reporter, 24 h; normalized: DMSO 0%, positive control 100%; shares compounds with hcDAF-12 act; activation, % at 6.8 µM; 3,400 tested, under 10 active;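 active = mean percent activation of the reporter above a cutoff set as the average over tested compounds plus their standard deviation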
Target sequence (P55055 whole entry, looked up, the tested form may be a part): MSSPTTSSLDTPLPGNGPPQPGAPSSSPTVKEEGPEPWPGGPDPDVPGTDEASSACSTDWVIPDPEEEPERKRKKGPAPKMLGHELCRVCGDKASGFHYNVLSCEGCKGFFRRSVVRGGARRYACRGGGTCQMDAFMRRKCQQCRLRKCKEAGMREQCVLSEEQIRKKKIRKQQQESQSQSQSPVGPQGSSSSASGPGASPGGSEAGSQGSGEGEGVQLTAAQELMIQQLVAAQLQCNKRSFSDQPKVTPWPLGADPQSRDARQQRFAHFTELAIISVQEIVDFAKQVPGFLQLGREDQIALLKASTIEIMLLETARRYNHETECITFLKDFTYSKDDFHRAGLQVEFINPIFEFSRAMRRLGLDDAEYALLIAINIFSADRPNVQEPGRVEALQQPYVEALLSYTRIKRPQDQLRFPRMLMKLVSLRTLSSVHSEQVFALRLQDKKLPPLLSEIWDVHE
hcDAF12 ag: H. contortus DAF-12 receptor agonists, confirmation, cell-based, luminescence, HEK293, lit1-tk-luc, triplicate. shares compounds with hcDAF-12 act. HEK293 hcDAF-12 lit1-tk-luc reporter; % of Δ7-dafachronic acid response. activation, % at 6.8 µM. 3,400 compounds, 61% hits. AID 743032, 2013;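 active = mean activation across triplicate tests above the threshold derived from the earlier primary screen, cut at about 5.5% in these data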;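 note: 0% = DMSO only wells and 100% = 3 µM Δ7-dafachronic acid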
hgDAF12 ag: H. glycines DAF-12 receptor agonists, confirmation, cell-based, luminescence, HEK293, GAL4-LBD fusion; shares compounds with hgDAF12 agonist; HEK293 GAL4-hgDAF12 luciferase reporter, agonist mode; percent of butyrate response; AID 743050, 2013; activation, % at 6.8 µM; 3,300 compounds, 80% hits;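 active = mean activation over triplicate wells above the hit cutoff derived from the earlier primary screen, cut at about 11% in these data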;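 note: 0% = DMSO low control and 100% = 2 mM sodium butyrate high control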
LXRb DAF12 ctr: LXR agonists, Gal4 luciferase reporter, confirmation, counter-screen for hgDAF-12 agonist project, cell-based, luminescence, HEK293, H. glycines campaign. activation, % at 6.8 µM. 3,300 tested, under 10 active. shares compounds with hgDAF12 agonist. 24 h. AID 743051, 2013;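 active = mean activation of the triplicate above a set limit carried over from the primary screen, none filed active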
Starred values were filed as active, the others as inactive; · = no result shown.

SMILES	ssDAF12 agonist	DAX1 inh-1	DAX1 inh-2	hcDAF-12 act	hgDAF12 agonist	LXRb hcDAF ctr	hcDAF12 ag	hgDAF12 ag	LXRb DAF12 ctr
COc1ccc(-c2nc(CCl)cs2)cc1OC	-1.2	1.6	0.1	-0.4	0.4	·	·	·	·
Cc1ccc(C2=NN(S(C)(=O)=O)C(c3cccs3)C2)cc1 (stereo not given)	0.3	1.7	2.7	7.6*	14.4*	0.9	4.9	14.1*	0.4
CC(=O)c1ccc2noc(-c3ccc(C)cc3)c2c1	-1.2	0.3	-0.6	0.0	3.5	·	·	·	·
Cc1cc(NC(=O)Nc2ccccc2F)ccc1Br	0.6	3.5	2.9	7.1*	20.9*	1.3	6.3*	17.7*	1.1
CN(C)S(=O)(=O)c1cccc(C(=O)Nc2ccc3c(c2)CCC3)c1	0.6	2.4	1.6	6.9*	22.1*	1.3	7.4*	19.2*	0.8
CCCS(=O)(=O)NCc1cn2c(C)csc2n1	1.1*	3.8*	3.6	10.3*	15.0*	0.3	3.8	6.4	0.2
Cc1cccc(CC(=O)c2c[nH]c3ccccc23)c1	-0.9	-0.7	·	-0.3	-1.1	·	·	·	·
CCOC(=O)[C@]12CCCC=C1N(Cc1ccc(OC)cc1)C(=O)[C@@H]2CC(=O)NCCCN1CCCC1=O	-1.4	-0.9	·	-2.3	-2.8	·	·	·	·
C[C@@H]1CN([C@H](C)CO)S(=O)(=O)c2ccc(Br)cc2O[C@H]1CN(C)C(=O)Cc1ccccn1	-0.5	-0.9	1.7	-0.2	-4.3	·	·	·	·
Cc1cc(C)c2c(N)c(C(=O)Nc3ccc(F)cc3)sc2n1	0.4	3.0	2.7	8.8*	13.6*	1.9	16.5*	24.2*	1.3
Cc1ccn2cc(-c3ccc(Br)cc3)nc2c1	0.8	3.7*	-3.1	11.7*	13.7*	1.3	8.4*	12.7*	1.0
CC(=O)Oc1ccc(Cn2cnc3cc4ccccc4cc32)cc1	-0.5	-0.4	0.2	-0.4	-1.2	·	·	·	·
O=C(Nc1ccc2c(c1)OCCO2)c1cccc(Cl)c1	-0.1	2.0	3.3	9.9*	17.6*	1.2	3.7	15.4*	0.7
CC(C)(C)S(=O)N1C[C@@H]2CC(=O)C=C2[C@H]1CCO (stereo not given in full)	-0.5	-1.2	·	-1.2	0.2	·	·	·	·
CC(C)c1ccc(NC(=O)COc2ccc(F)cc2C(=O)c2cnn(-c3ccccc3)c2)cc1	2.2*	4.1*	1.2	12.2*	18.0*	0.9	13.7*	17.4*	0.5
COC(=O)C1=C(C)N(Cc2ccccc2C(F)(F)F)C(=NCC2CC2)NC1c1ccc(F)cc1 (stereo not given)	-1.0	-0.7	·	-0.1	3.5	·	·	·	·
Cc1ccc(-c2onc3ccc(C(=O)O)cc23)cc1	1.0*	3.5	-2.5	9.4*	18.8*	1.2	8.7*	23.4*	1.1
